The subject of one test is TAB113. Briefly: qHTS profiling for inhibitors of Plasmodium falciparum proliferation (AID 504749). Also: potency is read from the fitted curve at half-maximal effect. The settings on record: P. falciparum in erythrocytes, SYBR Green DNA, 72 h; series mostly up to 28.7 µM. The method in brief: (§1)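 Readout was DNA-dye fluorescence from lysed cultures, ex 485/em 535 nm. Parasitized red cells had grown 72 h with compound; data scaled between 0.29 uM artemisinin and DMSO wells and corrected using vehicle-only plates.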
A general note: Quantitative high-throughput screening tests each substance at several concentrations.

In the next test the test system is TAB165. The test is described as above. The settings on record: P. falciparum in erythrocytes, SYBR Green DNA, 72 h; series mostly up to 28.7 µM. The gist of the method:
as §1

The next test deals with W2. The test is described as above. As to conditions: P. falciparum in erythrocytes, SYBR Green DNA, 72 h; series mostly up to 28.7 µM. The gist of the method: as §1
For the next test, the system named is CRL-7250. Briefly: Cytotoxic Profiling of Annotated Libraries Using Quantitative High-Throughput Screening (AID 1296008). Also: potency is read from the fitted curve at half-maximal effect. As to max response: % is scaled to controls: 0 for no effect and ±100 for the full control effect. As to conditions: Five cell lines viability, CellTiter-Glo ATP luminescence, 48-72 h; max response: hits give low values. The gist of the method: (§2)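 Cells exposed to compounds for 48 or 72 hr at 37 degrees Celsius. Viability read as ATP-coupled luminescence with CellTiter-Glo after 10 min at room temperature.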
In general terms: Cellular ATP, detected with luciferase, serves as a proxy for viable cell number.

The next test has as its system HEK293. The test is described as above. The settings on record: Five cell lines viability, CellTiter-Glo ATP luminescence, 48-72 h; max response: hits give low values. The gist of the method: as §2
The test system of test [1] is HaCat. Described as above. As to conditions: Five cell lines viability, CellTiter-Glo ATP luminescence, 48-72 h; max response: hits give low values. The gist of the method:
as §2

The subject of another test is KB-3-1. Described as above. The settings on record: Five cell lines viability, CellTiter-Glo ATP luminescence, 48-72 h; max response: hits give low values. The gist of the method: as §2
A further test relates to NIH3T3. Described as above. As to conditions: Five cell lines viability, CellTiter-Glo ATP luminescence, 48-72 h; max response: hits give low values. The method in brief: as §2
In the next test the test system is HEK293T. Briefly: qHTS assay to identify novel small-molecules to repurpose for Merkel cell carcinoma treatment (AID 1296009). As to conditions: MCC and control cell lines, CellTiter-Glo viability, 72 h; at 44.8 µM (top of the series) unless noted. The method in brief:
(§3)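 Cells were incubated with compound for 72 hr at 37 degree celsius before CellTiter-Glo addition. Luminescence was normalized with no-cell wells as full cytotoxicity and DMSO as baseline.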

For test [2], the system named is HACAT. The test is described as above. As to conditions: MCC and control cell lines, CellTiter-Glo viability, 72 h; at 44.8 µM (top of the series) unless noted. The method in brief: as §3

Where “and” joins values, the source holds several entries; their conditions need not be identical. Identical values can stand only once. Results filed as inconclusive are left out. Some compounds were tested as several samples or in several runs, with calls that do not always agree. A number with no mark means an inactive call. Calls of active or inactive are those of the source. Calls follow the shape of the dose curve; as a rule, active = well fitted inhibition curve with a large enough effect; inconclusive = small, poorly fitted or top-dose-only effect; inactive = flat fitted curve, though single readings scatter.
Also: nearly all actives have a fitted effect of over 60% in size.

For `CC(C(=O)O)c1ccc(CC2CCCC2=O)cc1` (centres undefined), the Potency result in the test with TAB113, in the test on TAB165 and in the test on W2 was “inactive” each time. For the same compound, the max response in the test with CRL-7250 was 2.29%; with HaCat [1], -3.69%; in the test on KB-3-1 it was -8.05%; in the test with NIH3T3 it was -16.1%. Besides, the call in the test on HEK293 and in the test on HEK293T was inactive.

As for `CC1=C(C)C(=O)C(CCCCC#CCCCC#CCO)=C(C)C1=O`, the Potency in the test with TAB113 is 7.94 µM (active); in the test with TAB165, 5.01 µM (active); with W2, 6.01 µM (active); with HEK293, 16.8 µM (active). In addition, the max response in the test on CRL-7250 is -2.8%; with HaCat [1] it was -15.6%; in the test on KB-3-1 it was -7.44%; with NIH3T3, -8.8%.

For the compound `CC(=O)OCC1=C(C(=O)O)N2C(=O)[C@@H](NC(=O)Cc3cccs3)[C@H]2SC1`, the Potency entry in the test on TAB113, in the test with TAB165 and in the test with W2 was “inactive” throughout. Also, the max response with CRL-7250 is 1.94%; in the test with HEK293, -2.75%; in the test on KB-3-1, 1.19%. Further, the outcome with HaCat [1], with NIH3T3 and with HACAT [2] was inactive.

Consider `COc1cc(C(=O)OCCCN2CCCN(CCCOC(=O)c3cc(OC)c(OC)c(OC)c3)CC2)cc(OC)c1OC`, for which the Potency with TAB113 is 11.2 µM (active); in the test on TAB165, 8.91 µM (active); in the test with W2, 3.01 µM (active); in the test with HEK293, 21.1 µM (active). Moreover, the max response in the test on CRL-7250 is -12.1%; in the test on HaCat [1], 3.13%; in the test with KB-3-1 it was -1.09%; in the test with NIH3T3, -3.19%.

Take `C[N+](C)(C)CCOC(=O)CCC(=O)OCC[N+](C)(C)C`: the Potency entry with TAB113, with TAB165 and in the test on W2 was “inactive” throughout. Further, the max response with CRL-7250 was 1.65%; with HEK293, 4.43%; with KB-3-1, 1.17%. The result with HaCat [1], in the test on NIH3T3 and with HACAT [2] was inactive.

For the compound `c1ccc2c(c1)CCCC2C1=NCCN1` (centres undefined), the values for the max response in the test on CRL-7250, in the test on HEK293 and with KB-3-1 were 0.704%, 3.92% and 10.6%, respectively. Besides, the compound was classed as inactive with HaCat [1], in the test on NIH3T3 and in the test with HACAT [2].

As to `CCCCOCCOCCOCc1cc2c(cc1CCC)OCO2`, the Potency result in the test on TAB113, with TAB165 and with W2 was “inactive” in each case. The Potency in the test with CRL-7250 was 61.8 µM (active). Besides, the max response in the test with CRL-7250 is 0.375%; in the test with HaCat [1], 2.25% and -5.48%; in the test with NIH3T3, -13.2% and 0.929%.

Turning to `NC(=Nc1ccccc1)Nc1ccccc1`, the Potency entry with TAB113 and with TAB165 was “inactive” throughout. In addition, the Potency in the test on W2 is 9.53 µM (active). For the same compound, the max response in the test with CRL-7250 is -3.1%; with HaCat [1], 2.68%; in the test on KB-3-1, -0.105%; in the test on NIH3T3, -0.581%. Besides, the compound was classed as inactive in the test with HEK293, in the test on HaCat [1], with NIH3T3, with HACAT [2] and in the test on HEK293T.

For `CCCNC(C)C(=O)Nc1ccccc1C` (centres undefined), the max response in the test on CRL-7250 was -2.89%; in the test with HEK293, 1.1%; with KB-3-1, 7.86%; in the test with NIH3T3, -0.782%. The result in the test with HaCat [1] and in the test on HACAT [2] was inactive.

Regarding `C[C@H](CS)C(=O)N1CCC[C@H]1C(=O)O`, the Potency result with TAB113, with TAB165 and in the test on W2 was “inactive” in each case. In addition, the max response in the test on CRL-7250 is 1.04%; with HEK293, -1.78%; in the test on HaCat [1] it was 2.06%; in the test with KB-3-1 it was 0.626%; in the test with NIH3T3, -6.68%.

As to `C[C@]12C=CC(=O)C=C1CC[C@H]1[C@@H]3C[C@@H](O)[C@](O)(C(=O)CO)[C@@]3(C)C[C@H](O)[C@@]12F`, the max response is 3.67% in the test with CRL-7250, -5.14% in the test with HaCat [1] and 41.4% with KB-3-1. In addition, the call in the test on HEK293, in the test on NIH3T3 and in the test on HEK293T was inactive.

`CC(=O)Oc1cc(C(C)C)c(OCCN(C)C)cc1C`: the Potency result in the test on TAB113, in the test with TAB165 and in the test with W2 was “inactive” throughout. For the same compound, the max response in the test with CRL-7250 is -7.06%; with HaCat [1] it was 3.27%; in the test with KB-3-1 it was 3.97%. Also, the outcome in the test with HEK293, with NIH3T3 and in the test with HEK293T was inactive.

`CCOC(=O)c1cnc2c(cnn2CC)c1NN=C(C)C`: the Potency result with TAB113 and with TAB165 was “inactive” each time. In addition, the max response in the test on CRL-7250 was 1.67%; in the test on HEK293, 2.79%; in the test on HaCat [1], -11.8%; with KB-3-1, 7.56%; with NIH3T3, -3.28%.

For the compound `CC(C)[N+](C)(CCOC(=O)C1c2ccccc2Oc2ccccc21)C(C)C`, the max response in the test with CRL-7250 was -3.69%; with HEK293 it was -1.62%; in the test on HaCat [1], -8.6%; in the test with KB-3-1, -0.425%. In addition, in the test on NIH3T3, the result was inactive.

Consider `O=C(CCNNC(=O)c1ccncc1)NCc1ccccc1`, for which the Potency entry in the test on TAB113 and in the test on TAB165 was “inactive” in each case. The max response in the test with CRL-7250 was 0.469%; with HEK293, -20%; in the test on HaCat [1], -22%; in the test with KB-3-1 it was 4.64%; in the test with NIH3T3, -21.8%.

As for `CCCN(CCC)C(=O)C(CCC(=O)O)NC(=O)c1ccccc1` (centres undefined), the max response with CRL-7250 was -4.87%; in the test on HaCat [1], 4.34%; with KB-3-1, 20.1%; in the test with NIH3T3, -2.14%. Moreover, the call with HEK293 and with HEK293T was inactive.

Take `NC(Cc1ccc(Cl)cc1)C(=O)O` (centres undefined): the Potency entry in the test on TAB113, in the test with TAB165 and with W2 was “inactive” throughout. Further, the max response is -4.47% with CRL-7250, -13.5% with KB-3-1 and 4.7% in the test on NIH3T3. Further, the outcome with HEK293 and in the test with HaCat [1] was inactive. The outcome in the test on HACAT [2] and in the test with HEK293T was “inactive [at 0.588 µM]” in each case.

`NC(=O)c1ncn([C@@H]2O[C@H](CO)[C@@H](O)[C@H]2O)c1O`: the Potency entry in the test with TAB113, in the test on TAB165 and in the test with W2 was “inactive” in each case. The max response with CRL-7250 is -24.9%; with HEK293 it was 3.19%; in the test on KB-3-1, 8.08%; with NIH3T3 it was -1.25%. The outcome in the test on HaCat [1] and in the test with HACAT [2] was inactive.

Consider `Cc1ccc(=O)n(-c2ccccc2)c1`, for which the Potency entry in the test on TAB113, in the test with TAB165 and in the test with W2 was “inactive” throughout. Also, the max response was -4.72% in the test on CRL-7250; 4.05% in the test with HEK293; 3.39% in the test on HaCat [1]; 4.11% with KB-3-1; -3.29% with NIH3T3.

For the origin of these results see PubChem BioAssay (NCATS).
